Nrf2 block: inhibitors of Nrf2 signaling; A549 ARE-Fluc reporter, luciferase luminescence, 18-24 h; Potency, µM (top dose mostly 46 µM), actives largely listed as inhibitors; actives 2.1% (n = 360,000); AID 504444; further: nearly all actives have a fitted effect of over 60% in size
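Concentration-response testing used A549 ARE_Fluc cells at 5000 cells/well. Following an 18-24 h compound incubation, viability was read by fluorescence (Ex 405/Em 525) and luciferase output by luminescence.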
Pin1 inhibitor: inhibitors of human Pin1 | Q13526 | Potency, µM (highest dose often 115 µM), most hits filed as inhibitors | Pin1 FP peptide displacement, HiFluor488, 10 min | actives 0.009% (n = 390,000); active means well fitted inhibition curve with a large enough effect in the polarisation, with a control signal flat, not every such curve was filed as active; inconclusive means small, poorly fitted or top-dose-only effect, or effect the other way, or a change in a side signal; inactive means no such curve, though single readings can be large or run the other way; the % refers to the polarisation
Target sequence (Q13526 whole entry, looked up): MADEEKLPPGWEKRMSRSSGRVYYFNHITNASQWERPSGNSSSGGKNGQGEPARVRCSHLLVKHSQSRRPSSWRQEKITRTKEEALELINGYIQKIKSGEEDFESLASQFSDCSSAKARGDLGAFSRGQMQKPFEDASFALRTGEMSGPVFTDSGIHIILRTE
A549 viability: kills or reduces viability of A549 cells in Nrf2 counter-screen; A549 ARE-Fluc cells, CellTiter-Fluor viability, 18-24 h; Potency, µM (highest dose often 46 µM), most hits filed as inhibitors; actives 0.16% (n = 390,000); AID 504648
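A549 ARE-Fluc cells in 5% FBS OPTI-MEM, 5000 cells/well, rested 2 h then exposed to compounds in concentration-response for 18-24 h at 37 °C. Viability by CellTiter-Fluor fluorescence (Ex 405/Em 525) after 30 min; luciferase luminescence (BugLite, 15 min, RT) read afterwards.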
Nrf2 ARE act: activators of Nrf2 (ARE) signaling; actives 0.31% (n = 410,000); AREc32 ARE-luciferase reporter (MCF7-derived line), luminescence, 24 h; Potency, µM (titrated, usually from 46.1 µM), actives largely listed as activators; further: nearly all actives have a fitted effect of over 65% in size
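Nrf2 activation is followed as ARE-luciferase induction in the AREc32 line after one day of compound treatment; luminescence is read with Steady-Glo.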
Each line names hits and unclear results; the compound was inactive in the other large screens. Rows were chosen to be rich in hits. Some 2.2% of all compounds tested hit in one or more screens of this group. Unless noted, the call rests on the fitted dose curve; in most records, active means well fitted curve in the direction sought with a large enough effect; inconclusive means small, poorly fitted or top-dose-only effect, or another doubt; inactive means no such curve, though single readings can be large; an effect the other way counts as inactive or inconclusive.

CN1CCCN=C1/C=C/c1cccs1	none
CCc1ccc(-c2cc(C)no2)cc1S(=O)(=O)NCc1ccc(OC)cc1	Nrf2 block inconclusive, Pin1 inhibitor inconclusive
Cc1ccc(C(=O)NCC(=O)OC(C(=O)Nc2cc(C(F)(F)F)ccc2Cl)c2ccccc2)cc1 (stereo not drawn)	Nrf2 block inconclusive, Pin1 inhibitor inconclusive (no result: Nrf2 ARE act)
O=C(Nc1ccc(S(=O)(=O)N2CCCCC2)cc1)C1CC(=O)N(c2ccc(Cl)cc2)C1 (stereo not drawn)	Nrf2 block 23.1µM, A549 viability inconclusive
O=C1CSC2(C(=O)N(Cc3cccc(F)c3)c3ccccc32)N1c1cccc(C(F)(F)F)c1 (stereo not drawn)	Nrf2 block 23.1µM
CN=c1scc(-c2ccccc2F)n1/N=C/c1ccc(O)c(O)c1O	Nrf2 block 11.6µM, Pin1 inhibitor inconclusive, A549 viability inconclusive
O=C(NCc1cccnc1)/C(=C\c1ccc(-c2ccc(Cl)c(Cl)c2)o1)S(=O)(=O)c1ccccc1	Nrf2 block 18µM, A549 viability inconclusive, Nrf2 ARE act inconclusive
O=C(NC1CCCC1)C(c1ccc(F)cc1)N(Cc1ccccc1)C(=O)c1csnn1 (stereo not drawn)	none
Cc1ccc2c(n1)sc1c(-c3ccc(Br)cc3)c(C#N)c(N)nc12	Nrf2 block 21µM, Pin1 inhibitor inconclusive, A549 viability inconclusive
CCc1cccc(C)c1NC(=O)Cn1ccn(Cc2ccc(Cl)cc2)c(=O)c1=O	none
CCc1ccccc1Nc1ncnc2c1cnn2-c1ccc(Cl)cc1	none (no result: Nrf2 block)
Cc1ccc(NC(=O)C2CC(=O)N/C(=N/N=C/c3ccco3)S2)cc1 (stereo not drawn)	Nrf2 ARE act inconclusive
Cc1ccc(CNC(=O)C(=O)Nc2c3c(nn2-c2ccc(F)cc2)CSC3)cc1	none (no result: Nrf2 block)
C=CCSC1=N/C(=C\c2sccc2C)C(=O)S1	none
Clc1ccc(-c2csc(N/N=C/c3cccnc3)n2)c(Cl)c1	Nrf2 block 13µM, Pin1 inhibitor inconclusive
Cc1ccc(/C(N)=N/OC(=O)c2ccco2)cc1	Nrf2 block inconclusive, Pin1 inhibitor inconclusive
CCOc1cc(/C=N/O)ccc1OCc1ccc([N+](=O)[O-])cc1	none
COC(=O)Cc1ccc(NC(=O)c2ccc(C(C)(C)C)cc2)cc1	Nrf2 block 2.06µM, A549 viability inconclusive
COc1ccc(NC(=O)COc2ccccc2Cc2ccccc2)cc1S(N)(=O)=O	Nrf2 block 13µM, A549 viability inconclusive
COc1ccccc1Nc1cc2ccccc2c(=O)[nH]1	Pin1 inhibitor inconclusive, A549 viability inconclusive (no result: Nrf2 ARE act)
O=C(Nc1ccc2c(c1)CCCN2C(=O)c1cccs1)c1c(F)cccc1Cl	Nrf2 block 26µM
C(=N\Nc1nncc2ccccc12)/c1ccccc1	Nrf2 block inconclusive, Nrf2 ARE act 11µM
Cc1cc(C)c(S(=O)(=O)Nc2ccc(-c3ccc(N4CCCCC4)nn3)cc2)c(C)c1	none (no result: Nrf2 block)
Cc1cccc(NC(=O)CSc2cn(CC(=O)N3CCCCCC3)c3ccccc23)c1	none
Cc1ccc(/C=C2/Sc3ccccc3N(CC(=O)NCC3CCCO3)C2=O)cc1 (stereo not drawn)	none
Cc1ccc(-n2ccnc(NCCc3ccc(S(N)(=O)=O)cc3)c2=O)c(C)c1	Nrf2 block inconclusive
Brc1ccc(-c2csc(/N=C/N3CCCC3)n2)cc1	Nrf2 block 11.6µM
Cc1cc(F)ccc1S(=O)(=O)Nc1ccccc1C(=O)Nc1ccccc1N1CCOCC1	Nrf2 block 21µM
CCCCn1c(SCC(=O)c2cc(OC)ccc2OC)nc2cc(S(N)(=O)=O)ccc21	Pin1 inhibitor inconclusive
N#CCCn1cc(/C=C2\NC(=S)N(c3ccccc3)C2=O)c(-c2ccc(-c3ccccc3)cc2)n1	Nrf2 block 18µM, A549 viability 21µM
O=C(CCCC(=O)c1ccc(O)cc1)c1ccc(O)cc1	Nrf2 block inconclusive
Cc1ccc(OCc2nc(-c3ccc(C(=O)N4CCN(c5cc(Cl)ccc5C)CC4)cc3)oc2C)cc1	Nrf2 block inconclusive
CCOC(=O)C1=C(C)NC2=C(C(=O)c3ccccc32)C1c1ccc([N+](=O)[O-])o1 (stereo not drawn)	Nrf2 ARE act 14µM
COc1ccccc1C(=O)Nc1nc(-c2ccc3c(c2)OCCO3)cs1	Nrf2 block 23.1µM
Cc1ccc(C(=O)NNC(=S)NC(=O)c2ccc(Cl)cc2Cl)cc1	Nrf2 block 20.6µM
O=C(NCCCN1CCN(c2ccc(F)cc2)CC1)c1cc2c(Cl)nc3ccccc3c2s1	none
